# High-throughput results as filed in PubChem.
# HTR5A inv ctr = HTR5A inverse agonism, opioid heterodimer counter-screen | AID 504634 | inhibition, % at 9.3 µM | hit rate 0.083% among 340,000 | P47898 | HTR5A cell line, luminescence; in the data active = inhibition mostly above about 23%, no sharp cut-off; inactive = mostly below about 18%;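 note: 0% = cells with DMSO and 100% = no-cell wells with DMSO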
# Target sequence (P47898 whole entry, looked up): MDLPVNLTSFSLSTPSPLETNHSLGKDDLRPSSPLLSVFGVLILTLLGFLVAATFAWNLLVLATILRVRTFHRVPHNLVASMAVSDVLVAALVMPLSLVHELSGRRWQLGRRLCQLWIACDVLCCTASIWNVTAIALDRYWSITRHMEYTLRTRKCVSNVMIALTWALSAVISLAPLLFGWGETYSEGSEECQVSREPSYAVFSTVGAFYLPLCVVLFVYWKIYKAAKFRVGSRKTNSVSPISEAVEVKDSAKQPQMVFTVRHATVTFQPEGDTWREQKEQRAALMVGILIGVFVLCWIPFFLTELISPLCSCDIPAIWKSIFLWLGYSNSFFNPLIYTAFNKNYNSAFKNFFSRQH
# sPLA2-III inh = Blocks human group III sPLA2 activity; Q9NZ20; QFRET BODIPY PC-A2 liposome hydrolysis, fluorescence; inhibition, % at 12.2 µM; hit rate 0.56% among 370,000;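 active = inhibition above mean plus 3 SD of compounds lying within the high and low control bounds, cut at about 19% in these data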;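 note: 0% = median of test compound wells and 100% = no enzyme DMSO wells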
# MOR-DOR inv ag = mu-delta opioid heterodimer inverse agonism | cell-based MOR-DOR heterodimer luminescence | hit rate 0.21% among 340,000 | inhibition, % at 9.3 µM | P35372+P41143 | AID 504357; in the data active = inhibition above about 22%, passing the limit was not always enough;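 note: 0% = cells with DMSO and 100% = wells without cells with DMSO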
# MOR-DOR ag = OPRM1-OPRD1 heterodimerization agonism; P35372+P41143; cells, luminescence; activation, % at 9.3 µM; hit rate 0.3% among 340,000; in the data active = activation above about 18%;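 note: 0% = vehicle-treated cells and 100% = reference agonist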
# m5-HT2A agonist = agonists of mouse serotonin 5-HT2A receptor (HTR2A). activation, % at 7.6 µM. CHO-K1 mHTR2A beta-arrestin complementation, luminescence; percent of 30 µM serotonin response. P35363. hit rate 0.66% among 360,000;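 active = activation above a run cutoff, the mean activation of all tested compounds plus 3 SD, cut at about 14% in these data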;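 note: 0% = plate median of compound wells and 100% = 30 µM serotonin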
# HTR5A ag = activates human HTR5A in OPRM1-OPRD1 agonist counter-screen | P47898 | HTR5A agonist assay, luminescence, cell-based | activation, % at 9.3 µM | hit rate 0.61% among 340,000; in the data active = activation mostly above about 9.5%, no sharp cut-off; inactive = mostly below about 7.6%;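 note: 0% = cells with vehicle only and 100% = reference agonist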
# OPRM1-D1 inv cf = OPRM1-OPRD1 heterodimer inverse agonism, confirmation. hit rate 20% among 580. shares compounds with MOR-DOR inv ag. cells expressing OPRM1/OPRD1 heterodimer, luminescence. inhibition, % at 9.3 µM; in the data active = inhibition above about 32%;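 note: 0% = cells with DMSO and 100% = wells lacking cells with DMSO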
# HTR5A inv count = HTR5A inverse agonism, opioid heterodimer counter-screen | HTR5A-expressing cells, luminescence | AID 504914 | inhibition, % at 9.3 µM | 580 tested, under 10 active | shares compounds with MOR-DOR inv ag; call rule not given here;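 note: 0% = cells with DMSO and 100% = no-cell wells with DMSO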
# OPRM1 ag = activates human mu opioid receptor in HTR2A counterscreen. shares compounds with m5-HT2A agonist. U2OS OPRM1 beta-arrestin PathHunter, luminescence; DMSO 0%, DAMGO 9.3 µM 100%. activation, % at 9.3 µM. hit rate 5.3% among 2,300. AID 624380;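 active = mean activation above the mean of DMSO-only wells plus 3 SD, cut at about 0.5% in these data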
# m5-HT2A ag conf = confirmation of mouse HTR2A serotonin receptor agonists. shares compounds with m5-HT2A agonist. CHO-K1 PathHunter beta-arrestin recruitment, luminescence; DMSO 0%, 30 µM serotonin 100%. activation, % at 7.6 µM. hit rate 19% among 2,300;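 active = mean activation across triplicates above the hit threshold derived in the original primary screen, cut at about 15% in these data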
# sPLA2 confirm = human GIII-sPLA2 inhibition, confirmation. shares compounds with sPLA2-III inh. recombinant hGIII-sPLA2, BODIPY PC-A2 QFRET fluorescence. inhibition, % at 12.2 µM. hit rate 34% among 2,000. AID 743280;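 active = mean inhibition across triplicates above the hit cutoff set in the earlier primary screen, cut at about 19% in these data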;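 note: 0% = enzyme with DMSO and 100% = DMSO wells lacking enzyme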
# 535nm interf = 535nm fluorescence interference, HGIII-sPLA2 counter-screen | inhibition, % at 12.2 µM | shares compounds with sPLA2-III inh | hit rate 8.5% among 2,000 | BODIPY FL product fluorescence interference, QFRET;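 active = average inhibition above the solvent-only control mean plus 3 SD, cut at about 6% in these data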;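 note: 0% = DMSO with substrate plus product and 100% = DMSO with substrate alone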
# BODIPY interf DR = counter-screen for HGIII-sPLA2 inhibitors: 535nm fluorescence interference, dose response; shares compounds with sPLA2-III inh; BODIPY FL product fluorescence interference, cell-free; IC50, µM; 240 tested, under 10 active; AID 743455;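 active = IC50 at or below 10 µM; inactive = IC50 above 10 µM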
# The depositor's hits bear a star; i = inactive; / = no result given. Most compounds without a hit are left out; they make up all but 2.2% or so of the library.
SMILES,HTR5A inv ctr,sPLA2-III inh,MOR-DOR inv ag,MOR-DOR ag,m5-HT2A agonist,HTR5A ag,OPRM1-D1 inv cf,HTR5A inv count,sPLA2 confirm,535nm interf,BODIPY interf DR,others
Cc1cccc(OCCN2C(=O)C(=O)c3cc(C)ccc32)c1,20.1,23.9*,29.6*,-5.7,-0.9,6.3,-6.5,-16.0,21.3*,-1.3,/,
O=C(CC1(O)C(=O)Nc2ccccc21)c1ccccc1O (stereo unspecified),-1.4,-4.8,50.4*,-8.9,20.7*,-4.7,24.0,7.0,/,/,/,OPRM1 ag=-1.3;m5-HT2A ag conf=-3.0
Fc1cccc(NCCc2c[nH]c3ccccc23)n1,11.7,-66.5,-26.1,4.5,0.6,-3.0,/,/,/,/,/,
CN(C)C(CNC(=O)CCNC(=O)c1ccc(Br)cc1)c1ccco1 (stereo unspecified),-4.7,5.3,-1.2,0.2,9.0,1.9,/,/,/,/,/,
COc1ccc(NS(=O)(=O)c2ccc3ccccc3c2)c2ncccc12,12.5,28.4*,38.9*,-7.0,4.0,-5.1,10.2,-10.9,14.5,-1.2,/,
Cc1ccc2c(c1)C(=O)C(=O)N2CCOc1ccccc1,4.8,25.3*,37.7*,-7.6,-6.7,-1.6,-5.6,-1.3,12.9,-1.2,/,
Cc1cc(C(=O)NNC(=S)NC(C)c2ccccc2)c2ccccc2n1 (stereo unspecified),-12.4,23.8*,34.2*,-6.4,-1.8,3.4,5.5,-13.2,29.1*,-6.9,>122,
O=C(Nc1c(C(=O)O)[nH]c2ccccc12)c1cccc(C(F)(F)F)c1,13.1,-88.1,8.9,-1.7,3.0,-4.2,/,/,/,/,/,
Cc1ccc2nc(N3CCN(c4cccc(C)c4C)CC3)c3nnnn3c2c1,-13.7,-5.4,10.8,-1.8,2.5,5.1,/,/,/,/,/,
CSc1ncccc1C(=O)OCC(=O)NC(C)CCc1ccccc1 (stereo unspecified),-25.6,0.2,13.4,-3.2,8.7,9.2,/,/,/,/,/,
CCCCCC(=O)NNC(=S)NC(=O)c1ccccc1[N+](=O)[O-],-3.0,20.5*,30.0*,-5.8,-0.6,-8.5,-140.2,10.6,33.5*,-1.6,>122,
O=C(CN1C(=O)NC2(CCCC2)C1=O)NCc1ccc(F)cc1,5.0,-3.1,-4.5,0.9,1.8,-1.3,/,/,/,/,/,
C=CCN1[C@H](CC(C)C)COc2cccc(N3CCSCC3)c2S1(=O)=O,/,3.9,/,/,/,/,/,/,/,/,/,
Cc1ccccc1OCCCN1C(=O)C(=O)c2cccc(C)c21,-8.2,28.4*,49.6*,-9.6,-5.0,2.9,i,-2.3,37.9*,-1.8,>122,
O=C(NNC(=S)NC(=O)C12CC3CC(CC(C3)C1)C2)c1ccncc1,6.4,23.9*,42.2*,-7.2,-14.5,-6.9,13.8,-5.3,31.0*,-18.1,>122,
CC1CC(C)CN(C(=O)c2ccc3ncsc3c2)C1 (stereo unspecified),-23.0,2.0,-1.5,0.4,3.0,3.3,/,/,/,/,/,
